A selection: hits, their analogues and other compounds. The true share with any hit is near 1.8%.
HEK293 tox: cytotoxic in the GLP-1 receptor inverse agonist counter-screen; Potency, µM (titrated, usually from 38.3 µM), inactives show at the top dose activity change, negative = inhibition, hits mostly inhibitors; AID 624418; HEK293 cAMP-luciferase reporter cells, luminescence, 24 h; 0.13% of 410,000 active;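 note: loss of luciferase light is scored as toxicity; potency is the fitted concentration of half-maximal effect; % is set by controls: 0 for no effect and ±100 for the full control effect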
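A 23 nL compound transfer followed 12 hours of cell culture at 37 deg C; exposure then lasted 24 hr. Luciferase assay detection reagent was dispensed and plates read for luminescence after a 12 min room-temperature wait.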
TRPML1 blocker: human mucolipin-1 channel inhibition. Q9GZU1. TRPML1-inducible cells, Ca2+ dye fluorescence, FDSS; hits give low values; inhibition of EC80 agonist-evoked calcium signal. activity change, negative = inhibition, % (no concentration beside the values). 0.02% of 390,000 active; in the data active = activity change below about -50%; inconclusive = between about -30% and that limit;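 note: stimulus is agonist 54-4 at its EC80 concentration; % is set by controls: 0 for no effect and ±100 for the full control effect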
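TRPML1-DL cells, Tet-induced overnight (~16 h, 37 °C) at 1,500 cells/well, were loaded with Ca8 no-wash dye plus quencher for 45-90 min at room temperature. Compounds were pinned during FDSS kinetic reading; agonist 54-4 at EC80 (4 uM final) then added.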
TRPML1 agonist: human mucolipin-1 channel agonism | TRPML1-expressing cells, Ca2+ dye fluorescence, FDSS | activation, % (test concentration not listed) | 0.12% of 410,000 active; in the data active = activation above about 50%; inconclusive = mostly about 30% to 49%; note: 0% is about no effect
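Kinetic FDSS Ca2+ read in Tet-induced TRPML1-DL cells (ABD Ca8 dye plus quencher, 45-90 min RT loading): baseline, then compound, then 110 s agonist window; EC80 agonist 54-4 at 4uM final added afterwards for a 110 s antagonist window.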
GLP-1R agonist: agonists of human GLP-1 receptor. HEK293 GLP-1R CRE-luciferase, luminescence, 4-6 h; cells express a hypersensitive GLP-1R form. P43220. Potency, µM (top dose mostly 45.6 µM), for inactives: top-dose activation, usual class: activators. 0.007% of 380,000 active; note: potency is the fitted concentration of half-maximal effect; % of control where 0% means no effect
Target sequence (P43220 whole entry, looked up): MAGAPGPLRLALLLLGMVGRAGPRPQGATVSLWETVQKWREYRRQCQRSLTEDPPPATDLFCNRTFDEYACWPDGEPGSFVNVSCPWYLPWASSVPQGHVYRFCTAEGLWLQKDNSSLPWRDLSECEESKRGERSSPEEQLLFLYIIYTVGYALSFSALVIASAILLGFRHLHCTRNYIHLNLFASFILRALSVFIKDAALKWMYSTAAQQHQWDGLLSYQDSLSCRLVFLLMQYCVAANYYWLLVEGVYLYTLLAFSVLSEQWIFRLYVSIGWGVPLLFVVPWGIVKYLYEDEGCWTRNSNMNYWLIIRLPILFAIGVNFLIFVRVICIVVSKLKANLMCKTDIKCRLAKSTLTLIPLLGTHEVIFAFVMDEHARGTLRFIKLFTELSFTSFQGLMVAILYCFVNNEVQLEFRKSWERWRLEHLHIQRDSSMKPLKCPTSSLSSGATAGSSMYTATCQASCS
GLP1R inv ag: inverse agonists of human GLP-1 receptor. P43220. HEK293 GLP-1R CRE-luciferase, luminescence, 24 h; GLP-1R form is constitutively active. Potency, µM (series often up to 38.3 µM), without a hit: at the highest dose activity change, negative = inhibition, hits mostly inhibitors. 1.6% of 410,000 active; note: potency is the fitted concentration of half-maximal effect; % is set by controls: 0 for no effect and ±100 for the full control effect; nearly all actives have a fitted effect of over 55% in size
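Inverse agonists were sought by their lowering of basal cAMP reporter luciferase output in HEK293 cells stably carrying constitutively active human GLP-1R, after 24 h compound treatment.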
Starred values were filed as active, the others as inactive; ? = inconclusive; · = not tested or not shown. Unless noted, calls come from the whole dose curve; as a rule, active = well fitted curve in the direction sought with a large enough effect; inconclusive = small, poorly fitted or top-dose-only effect, or another doubt; inactive = no such curve, though single readings can be large; an effect the other way counts as inactive or inconclusive.

SMILES | HEK293 tox | TRPML1 blocker | TRPML1 agonist | GLP-1R agonist | GLP1R inv ag
COc1ccccc1C(=O)Nc1ccc(C(=O)OCc2cc(=O)n3nc(C)sc3n2)cc1 | 4% | -28 | 0 | · | 9%
COC(=O)c1ccc(NC(=O)c2c(NCc3ccc(OC)c(OC)c3)sc3c2CCCC3)cc1 | -39% | 2 | 0 | · | ?
Cc1ccc(-c2nc(CS(=O)CC(=O)NCCN3CCCC3)c(C)o2)cc1 (configuration not stated) | -5% | 6 | 0 | -2% | -12%
COc1cc(NC(=O)COCc2cc(-c3ccc(F)cc3)on2)cc(OC)c1OC | 0% | 4 | 2 | · | -10%
O=C(C=C=Nc1ccccc1)C(=O)N=C=Cc1ccccc1 | 13µM* | -10 | 3 | 0% | ?
CCc1ccccc1Nc1nn2c(=O)c3ccc(C(=O)NC(C)c4ccccc4)cc3nc2s1 (configuration not stated) | -30% | 10 | 1 | 9% | 5.6µM*
COC(=O)c1cccc(NC(=S)Nc2ccccc2Cl)c1 | -7% | 11 | 0 | -1% | 7%
CSc1ccccc1NC(=O)C1=CC(c2ccc3c(c2)OCO3)=NS(=O)(=O)N1C | 1% | 11 | 2 | · | 18%
Cn1c(=N)n(CC(=O)c2ccc(Cl)c(Cl)c2)c2ccccc21 | 13% | 3 | 1 | -8% | 7.1µM*
COc1ccc(N=Nc2cc(C)ccc2O)cc1 | -26% | 7 | 1 | 2% | 12%
O=C(Nc1sc2c(c1C(=O)NCc1ccco1)CCCC2)c1cc(=O)c2ccccc2o1 | 15% | -11 | 3 | · | 4%
Cc1ccc(C(=O)N(Cc2ccccc2)C(C)(C)C)cc1C | -2% | 12 | 6 | 0% | 7.1µM*
Cc1cc(Nc2ccccc2)n(-c2ccc(Br)cc2)n1 | 1% | 67 | 2 | -11% | ?
O=C(C[n+]1cccc(NC(=O)c2ccccc2)c1)c1cccc([N+](=O)[O-])c1 | -6% | -2 | 0 | 1% | 14%
CC(C)(C)c1ccc(C(=O)NCC(c2cccs2)S(=O)(=O)c2ccccc2)cc1 (configuration not stated) | 1% | 34 | 1 | · | 2.8µM*
COc1cc(CNCCc2ccccc2)cc(Br)c1OCC(=O)Nc1ccccc1C | ? | 19 | 0 | -1% | 7.9µM*
O=C(Nc1ccc(Br)cc1)c1ccc(F)c(S(=O)(=O)N2CCc3ccccc32)c1 | -11% | 43 | 2 | · | 4.5µM*
NC(=S)N=Nc1c(O)n(Cc2ccc(Br)cc2)c2ccccc12 | 2.5µM* | 9 | 2 | 9% | 2.5µM*
COc1ccc(OC)c(-c2nc3c(C#N)c[nH]n3c2NC2CCCCC2)c1 | -2% | 80 | 1 | · | -16%
Cc1ccc(C)c(Nc2ncnc3c2cnn3-c2ccc(F)cc2)c1 | -2% | 35 | 0 | · | 16%
CC(C)(C)n1ncc2c(=O)n(Cc3ccc(Cl)cc3C(F)(F)F)cnc21 | · | -2 | 1 | · | ·
Cc1ccc(/C=N/N(C)S(=O)(=O)c2ccc(C)cc2)cc1 | 7% | 30 | 4 | 7% | 10µM*
CNc1nc(SCc2ccccc2Cl)nc2c1CCCC2 | -17% | -24 | 0 | 2% | 10µM*
O=C(NC(=S)N1CCN(c2ccc(C(F)(F)F)cc2[N+](=O)[O-])CC1)c1cccs1 | 10µM* | 0 | -1 | -16% | 0%
CCC(C)Sc1ccc(-c2nc3ccc(C)cn3c2NCc2ccccc2)cc1OC (configuration not stated) | -25% | 67 | -1 | -4% | 2.8µM*
C=C(C)CNC(=S)N/N=C/C1=CCC2CC1C2(C)C (configuration not stated) | ? | 47 | 3 | 0% | 5µM*
CC(=O)c1ccc(NC(=O)Cn2c(-n3nc(C)cc3C)nc(C)c(C)c2=O)cc1 | 0% | 1 | -1 | · | 17%
